Laboratory results reported in the supplement of paper PMC10849652.
About 7,900 targets were measured; listed, in parts, are those with a hit and a random draw of the rest. About 0.6% of all pairs of compound and target were hits. Unmarked numbers belong to inactive results.

Columns and labels:
Assay in all cases: log2 fold change, soluble protein after heating vs DMSO (PISA); higher = thermal stabilisation; K562 cells, 10 uM, 30 min; active = over 0.2 and 3.5 SD of the protein, either way, in both replicates (recomputed)
[1] = compound: Cc1ccc(NC(=O)c2ccc(CN3CC[C@H](N(C)C)C3)c(C(F)(F)F)c2)cc1Nc1nccc(-c2cncnc2)n1 [bafetinib]
Procedure, shortened: (§1)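 Values are thermal stability changes relative to control samples and are taken from duplicates. They are stated as log2 fold changes. Before quantification by TMTpro 16plex LC-MS/MS with equalised channel sums, K562 cells at 2×10^6 cells/mL were treated with 10 μM compound for 30 min, heated in aliquots for 3 min across 48°C-58°C, pooled, extracted in PBS with 0.5% NP-40 at 4°C, and centrifuged at 21,000xg for 90 min to give the soluble supernatant.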

[2] = compound: Cc1cccc(CC(=O)N2CCc3c2ccc(-c2cn(C)c4ncnc(N)c24)c3F)n1
Procedure, shortened: as §1

[3] = compound: Cc1cn(-c2cc(NC(=O)c3ccc(C)c(Nc4nccc(-c5cccnc5)n4)c3)cc(C(F)(F)F)c2)cn1 [nilotinib]
Procedure, shortened: as §1

[4] = compound: Cc1nc(Nc2n[nH]c3c2CN(C(=O)N[C@H](CN(C)C)c2ccccc2)C3(C)C)c2sccc2n1
Procedure, shortened: as §1

[5] = compound: Cc1nc(Nc2ncc(C(=O)Nc3c(C)cccc3Cl)s2)cc(N2CCN(CCO)CC2)n1 [dasatinib]
Procedure, shortened: as §1

[6] = compound: Cc1ncc(-c2ccnc(Nc3ccc(S(C)(=O)=O)cc3)n2)n1C(C)C
Procedure, shortened: as §1

[7] = compound: Cn1cc(-c2ccc3c(c2)CCN3C(=O)Cc2cccc(C(F)(F)F)c2)c2c(N)ncnc21
Procedure, shortened: as §1

[8] = compound: Cn1cc(-c2ccc3nnc(C(F)(F)c4ccc5ncccc5c4)n3n2)cn1
Procedure, shortened: as §1

[9] = compound: Cn1cncc1[C@@](N)(c1ccc(Cl)cc1)c1ccc2c(c1)c(-c1cccc(Cl)c1)cc(=O)n2C [tipifarnib]
Procedure, shortened: as §1

[10] = compound: FC(F)(F)c1ccc(/C=C/c2nc(COc3ccc(CCCCn4ccnn4)cc3)co2)cc1 [mubritinib]
Procedure, shortened: as §1

[11] = compound: NC(=O)Nc1cc(-c2cccc(F)c2)sc1C(=O)N[C@H]1CCCNC1
Procedure, shortened: as §1

[12] = compound: NC(=O)c1cnc(N[C@@H]2CCCC[C@@H]2N)nc1Nc1cccc(-n2nccn2)c1
Procedure, shortened: as §1

[13] = compound: NC1(c2ccc(-c3nc4ccn5c(=O)[nH]nc5c4cc3-c3ccccc3)cc2)CCC1
Procedure, shortened: as §1

[14] = compound: NCC(=O)Nc1ccc(-n2nc(C(F)(F)F)cc2-c2ccc3c(ccc4ccccc43)c2)cc1
Procedure, shortened: as §1

[15] = compound: Nc1ccccc1NC(=O)c1ccc(CNC(=O)OCc2cccnc2)cc1 [entinostat]
Procedure, shortened: as §1

[16] = compound: O=C(CCCCCCC(=O)Nc1ccccc1)NO [vorinostat]
Procedure, shortened: as §1

[17] = compound: O=C(CCCCCCNC(=O)c1cnc(N(c2ccccc2)c2ccccc2Cl)nc1)NO [citarinostat]
Procedure, shortened: as §1

[18] = compound: O=C(O)c1ccc2c(c1)nc(Nc1cccc(Cl)c1)c1ccncc12 [silmitasertib]
Procedure, shortened: as §1

[19] = compound: O=C1NC(=O)C(c2cnc3ccccn23)=C1c1cn2c3c(cc(F)cc13)CN(C(=O)N1CCCCC1)CC2
Procedure, shortened: as §1

[20] = compound: c1cc(OCCN2CCCCC2)cc(-c2n[nH]c3ccc(-c4nnc[nH]4)cc23)c1
Procedure, shortened: as §1

UniProt O95613, sequence (O95613 whole entry, looked up): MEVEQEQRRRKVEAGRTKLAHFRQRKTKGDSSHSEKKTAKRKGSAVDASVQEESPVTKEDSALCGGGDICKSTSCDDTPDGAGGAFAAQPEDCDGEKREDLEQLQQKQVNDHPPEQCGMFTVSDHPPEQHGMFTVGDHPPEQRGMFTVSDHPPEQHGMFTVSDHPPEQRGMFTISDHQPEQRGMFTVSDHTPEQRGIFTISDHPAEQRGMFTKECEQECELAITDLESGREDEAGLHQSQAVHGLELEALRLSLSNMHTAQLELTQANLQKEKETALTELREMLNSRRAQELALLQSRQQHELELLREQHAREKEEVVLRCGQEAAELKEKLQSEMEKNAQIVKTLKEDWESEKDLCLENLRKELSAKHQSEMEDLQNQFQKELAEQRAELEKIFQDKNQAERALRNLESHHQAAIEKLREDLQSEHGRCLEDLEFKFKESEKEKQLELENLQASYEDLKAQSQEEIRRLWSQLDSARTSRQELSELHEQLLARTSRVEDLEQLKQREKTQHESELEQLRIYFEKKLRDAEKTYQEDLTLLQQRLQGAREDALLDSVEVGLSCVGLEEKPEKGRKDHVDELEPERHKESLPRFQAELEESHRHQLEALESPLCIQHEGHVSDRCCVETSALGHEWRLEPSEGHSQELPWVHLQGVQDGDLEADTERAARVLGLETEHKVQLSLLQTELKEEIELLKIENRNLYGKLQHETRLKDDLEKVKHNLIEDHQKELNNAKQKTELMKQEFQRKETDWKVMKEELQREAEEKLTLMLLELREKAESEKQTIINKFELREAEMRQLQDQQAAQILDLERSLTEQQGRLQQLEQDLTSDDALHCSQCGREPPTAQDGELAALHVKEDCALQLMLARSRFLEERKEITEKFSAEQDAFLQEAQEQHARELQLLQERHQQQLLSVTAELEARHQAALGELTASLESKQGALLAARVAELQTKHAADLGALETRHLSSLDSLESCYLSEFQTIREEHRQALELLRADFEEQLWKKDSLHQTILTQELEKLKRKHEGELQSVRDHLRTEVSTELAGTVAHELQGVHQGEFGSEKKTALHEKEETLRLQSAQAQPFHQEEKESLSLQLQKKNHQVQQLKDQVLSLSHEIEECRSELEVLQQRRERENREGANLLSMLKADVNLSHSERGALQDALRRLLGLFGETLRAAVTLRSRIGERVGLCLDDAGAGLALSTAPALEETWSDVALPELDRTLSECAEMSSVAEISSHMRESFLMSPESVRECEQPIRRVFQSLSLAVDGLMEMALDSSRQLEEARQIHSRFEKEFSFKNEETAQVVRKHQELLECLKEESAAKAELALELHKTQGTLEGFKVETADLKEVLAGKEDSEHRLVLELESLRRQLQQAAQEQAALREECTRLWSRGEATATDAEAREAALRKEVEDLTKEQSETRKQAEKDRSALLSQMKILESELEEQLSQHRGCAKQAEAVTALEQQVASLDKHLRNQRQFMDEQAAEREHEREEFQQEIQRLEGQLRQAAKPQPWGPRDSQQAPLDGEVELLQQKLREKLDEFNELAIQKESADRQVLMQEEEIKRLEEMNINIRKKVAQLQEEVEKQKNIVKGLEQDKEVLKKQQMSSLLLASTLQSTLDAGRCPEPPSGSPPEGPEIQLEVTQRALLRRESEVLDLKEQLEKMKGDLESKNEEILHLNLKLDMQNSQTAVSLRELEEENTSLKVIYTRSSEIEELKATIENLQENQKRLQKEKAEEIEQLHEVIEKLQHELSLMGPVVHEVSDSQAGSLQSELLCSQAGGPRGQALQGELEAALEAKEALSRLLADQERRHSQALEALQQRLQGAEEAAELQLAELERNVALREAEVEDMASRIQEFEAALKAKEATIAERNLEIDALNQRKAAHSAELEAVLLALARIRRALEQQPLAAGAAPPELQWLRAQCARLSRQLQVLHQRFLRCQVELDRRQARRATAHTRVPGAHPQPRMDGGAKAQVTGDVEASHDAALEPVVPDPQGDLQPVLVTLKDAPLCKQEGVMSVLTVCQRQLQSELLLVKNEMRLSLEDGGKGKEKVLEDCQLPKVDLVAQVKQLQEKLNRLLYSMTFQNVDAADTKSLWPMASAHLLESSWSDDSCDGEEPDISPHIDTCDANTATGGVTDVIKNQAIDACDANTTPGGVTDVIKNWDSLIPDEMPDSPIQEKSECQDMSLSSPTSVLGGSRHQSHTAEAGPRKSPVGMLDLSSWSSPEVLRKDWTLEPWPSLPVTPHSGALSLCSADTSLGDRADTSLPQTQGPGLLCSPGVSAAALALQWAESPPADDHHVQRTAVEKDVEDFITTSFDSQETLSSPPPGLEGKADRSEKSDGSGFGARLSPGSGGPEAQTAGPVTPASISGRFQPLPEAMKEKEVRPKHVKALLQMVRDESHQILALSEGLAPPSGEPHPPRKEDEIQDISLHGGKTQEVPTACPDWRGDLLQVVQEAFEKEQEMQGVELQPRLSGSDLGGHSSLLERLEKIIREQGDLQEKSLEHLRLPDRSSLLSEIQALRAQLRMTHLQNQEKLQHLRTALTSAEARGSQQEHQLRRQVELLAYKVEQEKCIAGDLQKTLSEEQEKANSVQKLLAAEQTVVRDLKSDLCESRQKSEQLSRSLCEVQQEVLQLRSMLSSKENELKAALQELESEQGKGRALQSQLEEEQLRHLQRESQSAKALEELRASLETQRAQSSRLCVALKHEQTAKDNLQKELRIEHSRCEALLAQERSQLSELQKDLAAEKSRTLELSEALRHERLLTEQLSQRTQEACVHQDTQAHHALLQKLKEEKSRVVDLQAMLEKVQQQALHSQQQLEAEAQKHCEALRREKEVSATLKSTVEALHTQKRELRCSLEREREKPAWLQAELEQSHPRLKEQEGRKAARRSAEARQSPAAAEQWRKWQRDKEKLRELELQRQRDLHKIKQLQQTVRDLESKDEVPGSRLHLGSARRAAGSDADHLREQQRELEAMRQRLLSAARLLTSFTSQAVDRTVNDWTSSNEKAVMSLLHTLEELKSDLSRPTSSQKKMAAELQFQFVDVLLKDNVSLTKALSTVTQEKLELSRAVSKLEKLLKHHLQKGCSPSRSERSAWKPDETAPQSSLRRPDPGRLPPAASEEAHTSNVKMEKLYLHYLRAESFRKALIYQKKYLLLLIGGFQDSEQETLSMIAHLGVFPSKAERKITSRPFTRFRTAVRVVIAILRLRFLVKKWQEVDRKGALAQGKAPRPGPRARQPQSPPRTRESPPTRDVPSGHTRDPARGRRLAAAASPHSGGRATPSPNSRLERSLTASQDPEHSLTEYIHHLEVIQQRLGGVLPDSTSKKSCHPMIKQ
UniProt Q13362, sequence (Q13362 whole entry, looked up): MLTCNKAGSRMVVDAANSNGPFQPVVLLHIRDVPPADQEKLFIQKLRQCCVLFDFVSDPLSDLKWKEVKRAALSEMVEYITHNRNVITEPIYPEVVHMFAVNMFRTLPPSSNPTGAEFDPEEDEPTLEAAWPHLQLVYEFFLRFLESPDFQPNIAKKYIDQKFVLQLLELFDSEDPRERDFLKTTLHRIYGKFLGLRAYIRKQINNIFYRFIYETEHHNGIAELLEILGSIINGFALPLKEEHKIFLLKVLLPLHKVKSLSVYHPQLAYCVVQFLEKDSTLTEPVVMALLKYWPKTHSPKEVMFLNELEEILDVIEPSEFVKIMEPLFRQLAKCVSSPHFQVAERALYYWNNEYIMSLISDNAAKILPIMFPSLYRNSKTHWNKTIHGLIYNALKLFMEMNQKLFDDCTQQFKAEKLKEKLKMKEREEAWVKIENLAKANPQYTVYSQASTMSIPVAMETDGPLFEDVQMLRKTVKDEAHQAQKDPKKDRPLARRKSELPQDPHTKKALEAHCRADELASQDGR
UniProt P48426, sequence (P48426 whole entry, looked up): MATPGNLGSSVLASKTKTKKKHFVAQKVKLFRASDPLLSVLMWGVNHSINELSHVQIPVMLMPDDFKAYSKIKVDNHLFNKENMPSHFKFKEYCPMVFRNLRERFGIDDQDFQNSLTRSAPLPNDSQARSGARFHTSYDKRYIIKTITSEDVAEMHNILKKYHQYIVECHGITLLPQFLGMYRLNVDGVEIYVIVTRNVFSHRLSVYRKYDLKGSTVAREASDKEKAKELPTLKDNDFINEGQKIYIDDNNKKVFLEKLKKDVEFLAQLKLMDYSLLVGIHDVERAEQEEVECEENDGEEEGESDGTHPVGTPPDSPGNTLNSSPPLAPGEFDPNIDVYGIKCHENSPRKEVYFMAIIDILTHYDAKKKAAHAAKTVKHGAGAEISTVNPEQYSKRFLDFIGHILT

Row | Target | log2 fold change [1] | log2 fold change [2] | log2 fold change [3] | log2 fold change [4] | log2 fold change [5] | log2 fold change [6] | log2 fold change [7] | log2 fold change [8] | log2 fold change [9] | log2 fold change [10] | log2 fold change [11] | log2 fold change [12] | log2 fold change [13] | log2 fold change [14] | log2 fold change [15] | log2 fold change [16] | log2 fold change [17] | log2 fold change [18] | log2 fold change [19] | log2 fold change [20]
1 | PPP2R5C isoform 4 (UniProt Q13362) | -0.032 | -0.019 | -0.05 | -0.025 | -0.058 | -0.008 | 0.037 | 0.052 | -0.093 | 0.095 | -0.035 | 0.079 | -0.064 | -0.065 | 0.012 | -0.033 | 0.055 | -0.015 | -0.022 | 0.058
2 | PIP4K2A (UniProt P48426) | 0.283 | 0.103 | 0.077 | 0.065 | 0.048 | 0.588 (active) | 0.037 | 0.181 | -0.081 | -0.06 | -0.026 | 0.013 | -0.086 | 0.113 | 0.026 | -0.037 | 0.004 | 0.259 | 0.057 | -0.057
3 | PCNT (UniProt O95613) | -0.227 | -0.324 | -0.117 | 0.045 | 0.085 | -0.002 | -0.076 | 0.107 | 0.127 | -0.004 | -0.341 | -0.277 | -0.106 | -0.294 | -0.129 | -0.137 | -0.076 | 0.11 | -0.142 | -0.233
